Test systems include HCT-15 colon; HT29 colon; SNB-75 CNS; SNB-19 CNS; U251 CNS; PC-3 prostate; SK-MEL-5 melanoma; UACC-62 melanoma; LOX IMVI melanoma; SK-MEL-28 melanoma; SK-MEL-2 melanoma; EKVX NSCLC; SN12C renal; UO-31 renal; TK-10 renal; ACHN renal; CAKI-1 renal; A498 renal; CCRF-CEM leukemia; MOLT-4 leukemia.
What all share (test): NCI-60 one-dose screen, 48 h (100 = growth as untreated, 0 = no growth, -100 = all killed)
What all share (settings): 10 µM unless noted

This is part of a sample that, as a whole, favours compounds with a hit. Of some 83,000 tested, about 20% had one in any assay.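 96-well plates, one dose, 48 hours. Percent growth reported; active if below 10.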 A number with no mark means an inactive call. The source made the active and inactive calls.

`CCCCCc1ccc(S(=O)(=O)Nc2cc(-c3csc(NC(=O)CN4CCN(C)CC4)n3)ccc2OC)cc1`: the growth in the experiment on HCT-15 colon is -58.9% (active); with HT29 colon, -31.1% (active); in the experiment on SNB-75 CNS it was 91.2%; in the experiment with SNB-19 CNS, 6.64% (active); in the experiment on U251 CNS, -18.2% (active); in the experiment on PC-3 prostate it was 23.2%. Besides, the growth was -93.5% (active) in the experiment on SK-MEL-5 melanoma; -58.5% (active) in the experiment on UACC-62 melanoma; -94% (active) in the experiment on LOX IMVI melanoma; -69.4% (active) in the experiment on SK-MEL-28 melanoma; 73.6% in the experiment on SK-MEL-2 melanoma; 63.4% with EKVX NSCLC. The growth in the experiment with SN12C renal was 11.8%; with UO-31 renal it was -92.7% (active); in the experiment on TK-10 renal, 103%; in the experiment with ACHN renal, 3.55% (active); in the experiment with CAKI-1 renal, -15.5% (active); in the experiment with A498 renal, 75.2%. The values for the growth in the experiment with CCRF-CEM leukemia and with MOLT-4 leukemia were 2.18% (active) and -5.31% (active), respectively.
Consider `Brc1ccccc1/C=N/Nc1nc(N/N=C/c2ccccc2Br)nc(N2CCOCC2)n1`, for which the growth in the experiment on HCT-15 colon was 81.1%; in the experiment on HT29 colon, 74%; in the experiment with SNB-75 CNS, 132%; with SNB-19 CNS, 101%; in the experiment with U251 CNS, 96.5%; in the experiment on PC-3 prostate, 84%. In addition, the growth in the experiment with SK-MEL-5 melanoma was 69.6%; with UACC-62 melanoma it was 102%; in the experiment on LOX IMVI melanoma it was 103%; with SK-MEL-28 melanoma, 99.3%; in the experiment with SK-MEL-2 melanoma, 96.3%; with EKVX NSCLC, 80.2%. Moreover, the growth in the experiment with SN12C renal is 98.8%; with UO-31 renal it was 78.6%; with TK-10 renal, 99.4%; in the experiment on ACHN renal, 93.6%; in the experiment with CAKI-1 renal, 109%; in the experiment with A498 renal, 50.2%. For the same compound, the growth in the experiment on CCRF-CEM leukemia was 80.1%; with MOLT-4 leukemia, 72.6%.
On to `Cc1ccc(NC(=S)NNC(=S)Nc2ccc(C)cc2)cc1`, for which the growth in the experiment with HCT-15 colon is 96.7%; with HT29 colon, 105%; in the experiment with SNB-75 CNS it was 96.1%; in the experiment with SNB-19 CNS it was 98.5%; in the experiment on U251 CNS, 106%; in the experiment with PC-3 prostate, 101%. Moreover, the growth is 102% in the experiment on SK-MEL-5 melanoma; 98.6% in the experiment on UACC-62 melanoma; 115% in the experiment on LOX IMVI melanoma; 105% with SK-MEL-28 melanoma; 109% in the experiment on SK-MEL-2 melanoma; 94.5% in the experiment on EKVX NSCLC. The growth is 98.1% in the experiment on SN12C renal; 89.9% in the experiment on UO-31 renal; 109% in the experiment with TK-10 renal; 105% with ACHN renal; 102% in the experiment with CAKI-1 renal; 84.1% in the experiment with A498 renal. Further, the figures for the growth in the experiment on CCRF-CEM leukemia and with MOLT-4 leukemia were 95.6% and 97.5%, respectively.
Consider `CCNC(=O)Oc1ccc(/C(=C(/C)c2ccccc2)c2ccc(OCCN3CCCCCC3)cc2)cc1`, for which the growth with HCT-15 colon is 3.38% (active); in the experiment on HT29 colon, -14.2% (active); in the experiment on SNB-75 CNS it was -0.681% (active); with SNB-19 CNS, 12.7%; in the experiment on U251 CNS, -44.6% (active); in the experiment with PC-3 prostate, 13.1%. Further, the growth was -94.7% (active) in the experiment with SK-MEL-5 melanoma; 16.5% in the experiment on UACC-62 melanoma; -14.8% (active) in the experiment on LOX IMVI melanoma; -41.8% (active) with SK-MEL-28 melanoma; -30% (active) in the experiment with SK-MEL-2 melanoma; 52.4% in the experiment with EKVX NSCLC. For the same compound, the growth in the experiment with SN12C renal was 26.4%; in the experiment with UO-31 renal it was -20.3% (active); in the experiment on TK-10 renal, 66.5%; in the experiment on ACHN renal, 18.9%; in the experiment on CAKI-1 renal, 8.75% (active); in the experiment on A498 renal, 26.6%. The growth in the experiment on CCRF-CEM leukemia was 7.24% (active); with MOLT-4 leukemia, 2.51% (active).
Regarding `CC1(C)CC[C@]2(C(=O)O)CC[C@]3(C)C(=CC[C@@H]4[C@@]5(C)CC/C(=N\OCCC#N)C(C)(C)[C@@H]5CC[C@]43C)[C@@H]2C1`, the growth in the experiment on HCT-15 colon was 106%; in the experiment with HT29 colon it was 109%; with SNB-75 CNS it was 53.4%; with SNB-19 CNS, 104%; with U251 CNS it was 107%; in the experiment with PC-3 prostate it was 99.2%. Further, the growth is 98.4% in the experiment on SK-MEL-5 melanoma; 92.6% in the experiment with UACC-62 melanoma; 91.8% in the experiment with LOX IMVI melanoma; 106% in the experiment with SK-MEL-28 melanoma; 93.5% in the experiment with SK-MEL-2 melanoma; 70.7% in the experiment with EKVX NSCLC. The growth in the experiment with SN12C renal was 86.7%; in the experiment on UO-31 renal, 61.1%; in the experiment with TK-10 renal it was 51.3%; in the experiment on ACHN renal, 100%; with CAKI-1 renal, 59.7%; with A498 renal, 51.3%. Also, the growth in the experiment with CCRF-CEM leukemia was 90.1%; with MOLT-4 leukemia, 101%.
On to `COc1ccc(C(=O)CSc2nc3c(c(Nc4ccc(S(N)(=O)=O)cc4)n2)CCCC3)cc1`, for which the growth was 88.4% in the experiment on HCT-15 colon; 96.4% in the experiment on HT29 colon; 119% with SNB-75 CNS; 94.1% in the experiment with SNB-19 CNS; 89.9% in the experiment on U251 CNS; 83.7% with PC-3 prostate. Also, the growth was 96.6% in the experiment with SK-MEL-5 melanoma; 93.5% in the experiment with UACC-62 melanoma; 83% with LOX IMVI melanoma; 110% with SK-MEL-28 melanoma; 104% with SK-MEL-2 melanoma; 96.7% with EKVX NSCLC. For the same compound, the growth is 89.9% in the experiment with SN12C renal; 81.1% in the experiment on UO-31 renal; 120% in the experiment on TK-10 renal; 89.9% in the experiment with ACHN renal; 70.9% with CAKI-1 renal; 86.5% in the experiment on A498 renal. Besides, the figures for the growth in the experiment on CCRF-CEM leukemia and in the experiment with MOLT-4 leukemia were 83.1% and 75.7%, respectively.
For `CC(=O)N1N=C(c2cccc(-n3cccc3)c2)CC1c1cccc(F)c1` (stereo not given), the growth with HCT-15 colon is 92.8%; in the experiment with HT29 colon it was 100%; in the experiment on SNB-75 CNS, 104%; in the experiment on SNB-19 CNS, 88.5%; in the experiment with U251 CNS, 93.4%; in the experiment on PC-3 prostate it was 84.9%. For the same compound, the growth with SK-MEL-5 melanoma was 98.7%; with UACC-62 melanoma, 81%; in the experiment on LOX IMVI melanoma, 95.5%; with SK-MEL-28 melanoma, 103%; in the experiment with SK-MEL-2 melanoma, 103%; in the experiment on EKVX NSCLC it was 95.7%. The growth in the experiment with SN12C renal is 97.1%; in the experiment on UO-31 renal, 75.4%; in the experiment on TK-10 renal, 123%; in the experiment on ACHN renal, 101%; in the experiment on CAKI-1 renal, 86.5%; in the experiment on A498 renal, 101%. The growth in the experiment on CCRF-CEM leukemia was 94.4%; in the experiment on MOLT-4 leukemia, 90.3%.
Take `Cc1cc(C)n(C(=O)c2sc(=S)n(-c3ccccc3)c2N=Nc2c(N)n[nH]c2N)n1`: the growth in the experiment on HCT-15 colon was 108%; with HT29 colon, 103%; in the experiment with SNB-75 CNS, 109%; with SNB-19 CNS it was 105%; in the experiment with U251 CNS it was 104%; with PC-3 prostate, 98.7%. The growth in the experiment with SK-MEL-5 melanoma was 103%; in the experiment with UACC-62 melanoma, 98.2%; in the experiment with LOX IMVI melanoma, 101%; in the experiment with SK-MEL-28 melanoma, 106%; in the experiment with SK-MEL-2 melanoma, 110%; with EKVX NSCLC, 102%. Also, the growth in the experiment with SN12C renal was 105%; with UO-31 renal, 84.8%; with TK-10 renal, 122%; in the experiment on ACHN renal it was 102%; with CAKI-1 renal, 98.9%; with A498 renal it was 92.8%. The growth is 95.5% in the experiment with CCRF-CEM leukemia and 105% in the experiment on MOLT-4 leukemia.

Values taken from PubChem BioAssay (NCI).
